High-throughput results: PubChem, several laboratories
Shown are actives, neighbours in structure and some others; about 2.9% of the full set was active somewhere.
MEKK2mut PB1 HTS = signal of MEK5 binding to mutant human MEKK2 PB1 domain | bead flow cytometry, Alexa488-MEK5 binding to MEKK2 mutant | percent response, % at 10 µM | 290,000 tested, 0.35% active; in the data active means percent response above about 24%, passing the limit was not always enough
ABCB6 inh MLPCN = human ABCB6 transporter inhibition. K562-ABCB6 porphyrin accumulation, flow cytometry, 1 h; hits give low values. 360,000 tested, 0.19% active. Q9NP58. fluorescence ratio to DMSO, % at 10 µM;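 active means fluorescence ratio to DMSO below 75%, the collection mean minus 3 SD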;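 further: signal is porphyrin accumulated inside mitochondria; lower ratio means ABCB6 inhibition with less porphyrin fluorescence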
MEKK2 WT-MEK5 = raises or lowers MEK5 binding to wildtype human MEKK2 PB1 domain; Q9Y2U5; bead flow cytometry, Alexa488-MEK5 binding to MEKK2 WT; actives lie on both sides; binding response (% of control), % at 10 µM; 290,000 tested, 1.1% active; AID 1531; in the data active means binding response below about 67% or above about 130%
MEKK3 PB1 HTS = MEKK3-MEK5 PB1 interaction, increase or decrease | Q99759 | bead-based flow cytometry, Alexa488-MEK5 binding to MEKK3; actives lie on both sides; 0 = blocked by unlabeled MEK5, 100 = vehicle | binding response (% of control), % at 10 µM | 290,000 tested, 1.4% active | AID 1529;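 active means binding response more than 3 SD above or below the average of its plate-row segment, actives on both sides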;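 further: Alexa488 bead fluorescence after subtracting the streptavidin-only scavenger bead signal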
Target sequence (Q99759 whole entry, looked up): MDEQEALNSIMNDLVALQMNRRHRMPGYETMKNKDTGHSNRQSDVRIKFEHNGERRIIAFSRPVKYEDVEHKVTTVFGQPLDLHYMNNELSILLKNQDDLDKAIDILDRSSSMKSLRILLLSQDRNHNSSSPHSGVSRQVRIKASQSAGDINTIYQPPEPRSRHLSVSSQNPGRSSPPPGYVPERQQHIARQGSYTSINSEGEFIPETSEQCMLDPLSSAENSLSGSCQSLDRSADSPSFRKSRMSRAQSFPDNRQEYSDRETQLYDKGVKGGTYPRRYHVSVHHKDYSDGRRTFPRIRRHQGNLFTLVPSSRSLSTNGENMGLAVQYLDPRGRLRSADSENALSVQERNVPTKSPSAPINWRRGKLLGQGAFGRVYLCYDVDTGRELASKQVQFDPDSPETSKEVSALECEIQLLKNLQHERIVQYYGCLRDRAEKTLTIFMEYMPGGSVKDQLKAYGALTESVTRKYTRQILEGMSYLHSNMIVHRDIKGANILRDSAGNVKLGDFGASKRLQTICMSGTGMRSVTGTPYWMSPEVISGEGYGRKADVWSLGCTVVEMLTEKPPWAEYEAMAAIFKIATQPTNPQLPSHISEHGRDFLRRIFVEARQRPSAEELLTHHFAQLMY
CRFR2-BP ag = CRF-BP/CRF-R2 complex agonism | HEK293 CRF-R2/CRF-BP, calcium dye fluorescence (FLIPR); percent of saturating CRF peptide response | activation, % at 13.2 µM | 350,000 tested, 0.46% active;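 active means activation of at least 50%, plus an integration ratio under a set limit after plate pattern correction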
CRFR2-BP antag = CRF-BP/CRF-R2 complex antagonism. HEK293 CRF-R2/CRF-BP, CRF-induced calcium fluorescence. inhibition, % at 11.8 µM. 350,000 tested, 0.59% active. AID 588475;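 active means inhibition of the ligand-induced calcium signal above about 50% at the single tested concentration, limit read from the data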
MEKK2wt confirm = raises or lowers MEK5 binding to wildtype human MEKK2, retest | shares compounds with MEKK3 PB1 HTS | bead flow cytometry, Alexa488-MEK5 binding to MEKK2 WT; actives lie on both sides | binding response (% of control), % at 10 µM | 5,900 tested, 2.4% active | AID 1892; in the data active means binding response below about 16% or above about 210%; inactive means in between
MEKK2mut confirm = signal of MEK5 binding to mutant human MEKK2, retest | shares compounds with MEKK3 PB1 HTS | percent response, % at 10 µM | bead flow cytometry, Alexa488-MEK5 binding to MEKK2 mutant | 5,900 tested, 2% active; in the data active means percent response mostly above about 71%, no sharp cut-off; inactive means mostly below about 38%;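 further: higher means compound restores mutant binding toward wildtype level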
MEKK3-MEK5 inh = confirmation of inhibitors of MEK5 binding to human MEKK3. 5,900 tested, 1.8% active. bead flow cytometry, Alexa488-MEK5 binding to MEKK3; hits give low values. shares compounds with MEKK3 PB1 HTS. binding response (% of control), % at 10 µM;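 active means binding response below 72% of control, or above a set upper limit, though filed actives all read lower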
Large screens that a line does not name were inactive (follow-up assays come after a bar, where shown); [ ] = another dose, or the depositor's remark.

O=c1cc(N2CCCC2)c2ccccc2o1	MEKK3 PB1 HTS 1.0[inhibitor] (no result: MEKK2 WT-MEK5) | MEKK2wt confirm inactive | MEKK2mut confirm inactive | MEKK3-MEK5 inh inactive
c1ccc(Cc2ccc(OCCCNC3CCCC3)cc2)cc1	MEKK2 WT-MEK5 138 (no result: ABCB6 inh MLPCN, CRFR2-BP ag, CRFR2-BP antag) | MEKK2wt confirm inactive | MEKK2mut confirm inactive | MEKK3-MEK5 inh inactive
CC(C)CN1CCN(CCCOC(=O)Nc2cccc3ccccc23)CC1C (stereo not given)	none (no result: MEKK2mut PB1 HTS, MEKK2 WT-MEK5, MEKK3 PB1 HTS)
O=C(NCCc1ccc2c(c1)OCCO2)c1cc(S(=O)(=O)N2CCCC2)ccc1Br	none (no result: MEKK2mut PB1 HTS, MEKK2 WT-MEK5, MEKK3 PB1 HTS)
CC1CCCC(NC(=O)Cc2ccc(Br)cc2)C1C (stereo not given)	MEKK3 PB1 HTS 131.0 | MEKK2wt confirm inactive | MEKK2mut confirm inactive | MEKK3-MEK5 inh inactive
CCN1/C(=N\N)c2cccc3cccc1c23	MEKK2 WT-MEK5 -8.0, MEKK3 PB1 HTS 58[inhibitor] | MEKK2wt confirm inactive | MEKK2mut confirm inactive | MEKK3-MEK5 inh inactive
CO/N=C/c1ccc(N2CCOCC2)c([N+](=O)[O-])c1	none
OCC1(Cc2cccc(Cl)c2)CCCN(Cc2cnn(-c3ccccc3)c2)C1 (stereo not given)	MEKK2 WT-MEK5 140 | MEKK2wt confirm inactive | MEKK2mut confirm inactive | MEKK3-MEK5 inh inactive
CC(=O)Nc1cccc(C(=O)N2CCN(Cc3ccccc3)CC2)c1	MEKK2 WT-MEK5 -1.0[inhibitor], MEKK3 PB1 HTS -1.0[inhibitor] | MEKK2wt confirm inactive | MEKK2mut confirm inactive | MEKK3-MEK5 inh inactive
CCN1CCN(Cc2ccc(NC(=O)c3cc(NC(=O)c4nccnc4N)cc(OC)c3)cc2C(F)(F)F)CC1	MEKK2 WT-MEK5 164, MEKK3 PB1 HTS 123 | MEKK2wt confirm inactive | MEKK2mut confirm inactive | MEKK3-MEK5 inh inactive
COc1cc2oc3ccccc3c2cc1N(CC(=O)N(C)C)S(=O)(=O)c1ccc(C)cc1	none
O=C(CCCn1cc([N+](=O)[O-])cn1)Nc1ccc2c(c1)OCO2	none
Cc1nn(-c2ccc(F)cc2)c(Cl)c1C(=O)OC(C)C(=O)N(C)C1CCCCC1 (stereo not given)	none (no result: MEKK2mut PB1 HTS, MEKK2 WT-MEK5, MEKK3 PB1 HTS)
O=C(CCc1ccccc1)NNC(=S)Nc1ccc(F)cc1	MEKK3 PB1 HTS 70[inhibitor] | MEKK2wt confirm inactive | MEKK2mut confirm inactive | MEKK3-MEK5 inh inactive
CC(=O)Nc1ccc(NC(=O)c2c([N+](=O)[O-])c(C(C)(C)C)nn2C)cc1	none
COc1ccc(-c2cn3cc([N+](=O)[O-])ccc3n2)cc1OC	MEKK3 PB1 HTS 75[inhibitor] | MEKK2wt confirm inactive | MEKK2mut confirm inactive | MEKK3-MEK5 inh inactive
O=C(CNC(=O)c1ccc(N2C(=O)c3ccccc3C2=O)cc1)OCC(=O)c1cccc2ccccc12	MEKK2 WT-MEK5 4.0[inhibitor], MEKK3 PB1 HTS 2.0[inhibitor] | MEKK2wt confirm inactive | MEKK2mut confirm inactive | MEKK3-MEK5 inh inactive
O=C(NCCCO)/C(=C/c1ccc(-c2cccc([N+](=O)[O-])c2)o1)NC(=O)c1ccccc1	none
Cc1cc(S(=O)(=O)NCCCN2CCOCC2)ccc1Br	none (no result: MEKK2mut PB1 HTS, MEKK2 WT-MEK5, MEKK3 PB1 HTS)
O=C(Nc1ccc(Br)c(C(F)(F)F)c1)c1ccc(C(F)(F)F)cc1	MEKK2 WT-MEK5 139 | MEKK2wt confirm inactive | MEKK2mut confirm inactive | MEKK3-MEK5 inh inactive
O=C(NCCNC(=O)c1ccco1)c1ccc(Cl)c(Cl)c1	none
COc1ccc(-c2ccc(/C=C3/C(=N)N4C=CSC4=NC3=O)o2)c([N+](=O)[O-])c1	MEKK3 PB1 HTS 134 | MEKK2wt confirm inactive | MEKK2mut confirm inactive | MEKK3-MEK5 inh inactive
CC(=O)c1c(C)[nH]c(C(=O)CN2C(=O)NC3(CCCCC3)C2=O)c1C	none (no result: MEKK2mut PB1 HTS, MEKK2 WT-MEK5, MEKK3 PB1 HTS)
COc1ccc2ccccc2c1/C=N/O	MEKK3 PB1 HTS 133 | MEKK2wt confirm inactive | MEKK2mut confirm inactive | MEKK3-MEK5 inh inactive
CSc1ccccc1NC(=O)COC(=O)Cn1cc(C(F)(F)F)ccc1=O	none (no result: MEKK2mut PB1 HTS, MEKK2 WT-MEK5, MEKK3 PB1 HTS)
